# Test results published in PubChem BioAssay AID1645838 (ICCB-Longwood Screening Facility, Harvard Medical School, 2021).
# Where “and” joins values, the source holds several entries; their conditions need not be identical. Identical values can stand only once. The campaign covered roughly 2,000 compounds. About 100 (5%) were called active. No stated cut-off is given here; in the data, active means z-score above about 2; inactive means the rest. What follows is part of a selection rich in actives, with near analogues and random picks from the rest. Some compounds were tested as several samples or in several runs, with calls that do not always agree.
# Assay: supercomplex reporter luminescence per Hoechst cell count – Hoechst nuclei count (AID 1645838);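 further: control cybrid cells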;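 on z-score: higher means more mitochondrial supercomplex formation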
# Settings: Cells, luminescence/Hoechst cell count ratio; for z-score: stronger effect = higher value; for cell count: measured here: cell number, Hoechst nuclei count
# [1] = library stock concentration (final well concentration not given) 80 uM
# [2] = library stock concentration (final well concentration not given) 400 uM
# [3] = library stock concentration (final well concentration not given) 2 mM
# [4] = library stock concentration (final well concentration not given) 10 mM
# [5] = library stock concentration (final well concentration not given) 46 uM
# [6] = library stock concentration (final well concentration not given) 278 uM
# [7] = library stock concentration (final well concentration not given) 1.67 mM
smiles,measurement,setting,value
O=c1cc(N2CCOCC2)oc2c(-c3cccc4c3sc3ccccc34)cccc12,z-score,[1],-0.493 (inactive) and 0.0213 (inactive)
same,z-score,[2],-0.14 (inactive) and 0.291 (inactive)
same,z-score,[3],1.89 (inactive) and 3.23 (active)
same,z-score,[4],0.374 (inactive) and 11.4 (active)
same,cell count,[1],4940 and 6230
same,cell count,[2],4400 and 5530
same,cell count,[3],3070 and 3850
same,cell count,[4],4020 and 1970
O=c1cc(N2CCOCC2)oc2c1ccc1ccccc12,z-score,[5],-0.263 (inactive)
same,z-score,[6],0.075 (inactive)
same,z-score,[7],0.0237 (inactive)
same,z-score,[4],-0.121 (inactive)
same,cell count,[5],6320
same,cell count,[6],6310
same,cell count,[7],6270
same,cell count,[4],6380
O=c1cc(N2CCOCC2)oc2c(-c3ccccc3)cccc12,z-score,,0.00801 (inactive)
same,cell count,,5270
C[C@@H](O)CCC[C@@H](O)/C=C/[C@@H]1[C@@H](CCCCCCC(=O)O)[C@@H](O)C[C@H]1O,z-score,,-0.0165 (inactive)
same,cell count,,5060
NC(=O)c1ccc(-c2nc(-c3ccc4c(c3)OCO4)c(-c3ccccn3)[nH]2)cc1,z-score,,-0.0341 (inactive)
same,cell count,,5380
NC(=O)c1ccc2nc(-c3ccc(Oc4ccc(Cl)cc4)cc3)[nH]c2c1,z-score,[1],0.235 (inactive)
same,z-score,[2],0.636 (inactive)
same,z-score,[3],0.25 (inactive)
same,z-score,[4],2.04 (active)
same,cell count,[1],4680
same,cell count,[2],4440
same,cell count,[3],4560
same,cell count,[4],3840
NC(=O)c1ccc(-c2nc(-c3ccc4c(c3)OCCO4)c(-c3ccccn3)[nH]2)cc1,z-score,,0.107 (inactive)
same,cell count,,5540
CCCCCCCCCCCSCC(=O)O,z-score,,-0.636 (inactive)
same,cell count,,5540
CCCCCCCCCCCCCCCC(=O)NC(C)C,z-score,,-0.641 (inactive)
same,cell count,,5670
CCCCCC(O)/C=C/C=O (stereo not given),z-score,,-0.635 (inactive)
same,cell count,,5350
CCCCCC(=O)/C=C/C=O,z-score,,3.38 (active)
same,cell count,,4570
CCCCCC/C=C\CCCCCCCC(=O)OCC,z-score,,-0.872 (inactive)
same,cell count,,5340
Cc1ccc(C)c(-n2sc3cc(F)ccc3c2=O)c1,z-score,[5],-0.174 (inactive)
same,z-score,[6],-0.302 (inactive)
same,z-score,[7],-1.02 (inactive)
same,z-score,[4],1.44 (inactive)
same,cell count,[5],7370
same,cell count,[6],6230
same,cell count,[7],7150
same,cell count,[4],2660
CS(=O)(=O)N1CCc2c(-c3cnc(N)nc3)nc(N3CCOCC3)nc21,outcome,library stock 10 mM,inactive; censored for cell count
same,z-score,[1],-0.156 (inactive)
same,z-score,[2],0.294 (inactive)
same,z-score,[3],1.97 (active)
same,cell count,[1],5660
same,cell count,[2],4440
same,cell count,[3],2590
CC1=C(C(=O)Nc2ccccc2C)C(c2cccc([N+](=O)[O-])c2)C2=C(CCCC2=O)N1 (stereo not given),z-score,[1],0.502 (inactive)
same,z-score,[2],0.355 (inactive)
same,z-score,[3],-0.0592 (inactive)
same,z-score,[4],0.0886 (inactive)
same,cell count,[1],4870
same,cell count,[2],4830
same,cell count,[3],4490
same,cell count,[4],4680
